In the library only some 17% were active in any assay of this set; here they are far more common.
TDP1 cell CPT: qHTS for Inhibitors of human tyrosyl-DNA phosphodiesterase 1 (TDP1): qHTS in cells in presence of CPT. actives 12% (n = 420,000). AID 686979, 2013. Potency, µM (series often up to 46.2 µM), without a hit: at the top dose activity change, negative = growth inhibition, actives largely listed as inhibitors. chicken DT40 Tdp1-/-;hTDP1 cells + 20 nM CPT, ATP luminescence, 48 h; further: on the % scale 0 is the no-effect control and ±100 the full control effect; nearly all actives have a fitted effect of over 55% in size
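Cell growth measured by CellTiter-Glo luminescence after a minimum 48 h, 37 C compound exposure with 20 nM CPT in Tdp1-knockout DT40 cells stably expressing hTDP1, seeded 400/well; qHTS titration format.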
ClpP mod: qHTS Assay for Activators of ClpP | purified B. subtilis ClpP, FRET peptide cleavage, 20 min | Potency, µM (titrated, usually from 57.5 µM), inactives show top-dose activity change, negative = active | actives 1.9% (n = 340,000); active means well fitted falling curve with a large enough effect; inconclusive means small, poorly fitted or top-dose-only effect; inactive means no such curve, though single readings can be large or run the other way; further: the source files actives as falling curves though it sought activators and does not explain the sign; nearly all actives have a fitted effect of over 65% in size
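Purified B. subtilis ClpP, 10 microg/mL final in Tris/HCl pH8 with KCl, BSA, glycerol and Tween-20, cleaved an Abz/nitrotyrosine-quenched decapeptide. Fluorescence (ex 320, em 430) was read at 0 and 20 min at room temperature. Delta was normalized to 5.8 microM ADEP and DMSO/no-enzyme controls.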
TDP1 cell noCPT: qHTS for Inhibitors of human tyrosyl-DNA phosphodiesterase 1 (TDP1): qHTS in cells in absence of CPT. Potency, µM (titrated, usually from 46.2 µM), for the others: top-dose activity change, negative = growth inhibition, most hits filed as inhibitors. actives 15% (n = 420,000). AID 686978, 2013. DT40 Tdp1-/- hTDP1 cells, no CPT, ATP luminescence, 48 h; further: on the % scale 0 is the no-effect control and ±100 the full control effect; nearly all actives have a fitted effect of over 55% in size
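Chicken DT40 Tdp1-/- cells stably complemented with human TDP1 were seeded at 400 cells/well with DMSO in place of 20 nM camptothecin. After compound pinning, cells grew at least 48 hr at 37 °C; viability read by CellTiter-Glo luminescence.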
TDP1 inh: qHTS Assay for Inhibitors of Tyrosyl-DNA Phosphodiesterase (TDP1); AID 485290, 2010; recombinant TDP1, AlphaScreen DNA substrate cleavage; actives 0.28% (n = 350,000); Potency, µM (highest dose often 130 µM), for inactives: at the top dose activity change, negative = inhibition, most hits filed as inhibitors; further: on the % scale 0 is the no-effect control and ±100 the full control effect; nearly all actives have a fitted effect of over 40% in size
Target sequence (Q9NUW8 whole entry, looked up): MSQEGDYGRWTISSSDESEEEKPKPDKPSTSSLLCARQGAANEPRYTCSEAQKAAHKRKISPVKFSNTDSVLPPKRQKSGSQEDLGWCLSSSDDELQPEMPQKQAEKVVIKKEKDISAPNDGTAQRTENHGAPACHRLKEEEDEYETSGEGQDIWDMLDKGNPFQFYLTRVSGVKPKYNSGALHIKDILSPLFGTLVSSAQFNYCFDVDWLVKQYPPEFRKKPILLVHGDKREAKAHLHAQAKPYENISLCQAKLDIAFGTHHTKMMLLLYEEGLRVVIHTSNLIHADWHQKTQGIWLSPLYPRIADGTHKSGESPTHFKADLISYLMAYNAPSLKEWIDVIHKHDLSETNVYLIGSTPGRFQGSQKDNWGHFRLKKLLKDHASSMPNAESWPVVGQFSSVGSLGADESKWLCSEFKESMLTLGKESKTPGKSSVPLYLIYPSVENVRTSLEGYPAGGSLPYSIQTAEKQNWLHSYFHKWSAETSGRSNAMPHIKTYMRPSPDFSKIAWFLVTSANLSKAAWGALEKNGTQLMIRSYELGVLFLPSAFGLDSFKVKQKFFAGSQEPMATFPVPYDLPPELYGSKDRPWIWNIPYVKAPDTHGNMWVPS
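E. coli-derived human Tdp1, 1 nM final. Cpd preinc 15 min RT; substrate 15 nM final, 5 min RT; AS bead mix 10 ug/ml final, 10 min RT. Signal loss = tyrosine-FITC cleavage. No-enzyme wells = max signal.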
Starred values were filed as active, the others as inactive; [ ] = another dose, or the depositor's remark. Unless noted, the call rests on the fitted dose curve; in most records, active means well fitted curve in the direction sought with a large enough effect; inconclusive means small, poorly fitted or top-dose-only effect, or another doubt; inactive means no such curve, though single readings can be large; an effect the other way counts as inactive or inconclusive. Potency means the concentration at half of the fitted maximal effect.

Screening COC(=O)c1ccc(C(=O)N2CCCC(CNC(=O)c3ccccc3Cl)C2)cc1 (stereo not given) returned TDP1 cell CPT -8%, TDP1 cell noCPT -1% and TDP1 inh 1%.
For Cc1cc(C(=O)NCC2CCC3(CCN(Cc4cc(F)ccc4F)CC3)O2)n(C)n1 (stereo not given) the results were TDP1 cell CPT -12%[9.04 µM] and TDP1 cell noCPT inconclusive.
Cc1cc(C(=O)CCl)c(C)n1CCc1ccc(Cl)cc1 was read as TDP1 cell CPT -99%, TDP1 cell noCPT 3.7µM* and TDP1 inh -8%.
Screening Cc1ccc(-c2cc(C(=O)N/N=C/c3cccnc3)c3ccccc3n2)cc1C returned TDP1 cell CPT 8.2µM*, ClpP mod -16% and TDP1 cell noCPT 8.2µM*.
Screening Nc1nonc1NC(=O)CSc1nc2ccccc2s1 returned TDP1 cell CPT -4%, ClpP mod -3%, TDP1 cell noCPT -12% and TDP1 inh 5%.
Screening Cc1ccccc1Cn1c(CN2CCc3ccccc3C2)nc2c1c(=O)n(C)c(=O)n2C returned TDP1 cell CPT inconclusive, ClpP mod -3%, TDP1 cell noCPT 21µM* and TDP1 inh 7%[56.1 µM].
`O=C1CN(C(=O)c2ccc(S(=O)(=O)N3CCCC3)cc2)C(c2ccc(F)cc2)c2cc(Br)ccc2N1` (stereo not given) gave TDP1 cell CPT inconclusive, ClpP mod -3%, TDP1 cell noCPT 18µM* and TDP1 inh 6%.
Screening Cc1cc(=O)oc2cc(Oc3ccc([N+](=O)[O-])cc3[N+](=O)[O-])ccc12 returned TDP1 cell CPT 5.2µM*, ClpP mod -14%, TDP1 cell noCPT 4.6µM* and TDP1 inh 6%.
COc1ccc(-c2cc(C(=O)O)n(Cc3ccccc3)n2)cc1 was read as TDP1 cell CPT -3%, ClpP mod -12%, TDP1 cell noCPT -19% and TDP1 inh 2%.
O=C(Nc1ccccc1F)C(=Cc1sc(N2CCOCC2)nc1-c1ccccc1)C(=O)Nc1ccccc1F was read as TDP1 cell CPT 1.6µM*, TDP1 cell noCPT 5.2µM* and TDP1 inh -1%.
For CCOC(=O)c1cccc(NC(=O)C(C)n2c(C)c3cnn(-c4ccccc4)c(=O)c3c2C)c1 (stereo not given) the results were TDP1 cell CPT inconclusive, ClpP mod -2%, TDP1 cell noCPT -24% and TDP1 inh 0%.
COC(=O)C1=C(C)N(CCc2c[nH]c3ccc(OC)cc23)C(=O)C1 was read as TDP1 cell CPT -7%, TDP1 cell noCPT -29% and TDP1 inh 6%.
CSc1ccccc1NC(=O)CN1CCN(c2ccccn2)CC1 was read as TDP1 cell CPT 23µM*, ClpP mod -6% and TDP1 cell noCPT inconclusive.
For COc1ccc(Cc2c(C3CCCCC3)nc3c(Cl)cc(C(F)(F)F)cn23)c(C)c1 the results were TDP1 cell CPT 18µM*, ClpP mod -5% and TDP1 cell noCPT inconclusive.
Screening CCOC(=O)N1CCN(CC(O)COCc2cc(OC)c(OC)c(OC)c2)CC1 (stereo not given) returned TDP1 cell CPT -5%, ClpP mod -3%, TDP1 cell noCPT 0% and TDP1 inh 3%.
Fc1ccc2cnc(-c3ccccc3)c(-c3cc(C(F)(F)F)cc(C(F)(F)F)c3)c2c1 was read as TDP1 cell CPT inconclusive, ClpP mod -8% and TDP1 cell noCPT 16µM*.
For O=C(c1cccc2ccccc12)C1CCCN(C(=O)C2CCOCC2)C1 (stereo not given) the results were TDP1 cell CPT inconclusive, ClpP mod -5% and TDP1 cell noCPT -12%.
`Cc1cnc(C)c(-c2ccc(F)c3c2OC(CNC(=O)Cc2c(F)cccc2F)C3)n1` (stereo not given) gave TDP1 cell CPT 9% and TDP1 cell noCPT -11%.
`COc1cc(-c2nc(SCC(=O)Nc3ccc4c(c3)OCO4)c(-c3ccccc3)[nH]2)cc(OC)c1OC` gave TDP1 cell CPT inconclusive, ClpP mod -23%, TDP1 cell noCPT 16µM* and TDP1 inh 8%.
Screening CC(=O)Nc1ccccc1N(CC(O)Cn1c2ccccc2c2ccccc21)S(=O)(=O)c1ccc(C)cc1 (stereo not given) returned TDP1 cell CPT inconclusive, TDP1 cell noCPT 18µM* and TDP1 inh 3%.
